# Experimental data from PubChem BioAssay AID1508600 (Functional Genomics Laboratory (NCATS/FGL), 2020).
# Among all 53,000 sequences or so, about 3,700 (7%) were called active.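 Rule for the calls: active = gene knockdowns whose robust z-score for IL-1 alpha signal is at least 2 or at most -2, so actives lie on both sides; inactive = the rest.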 The full list was thinned out, with actives kept by preference.
# Assay: Components of the Cytosolic LPS Sensing Pathway: Gene Identification via Genome-wide siRNA Screen;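 note: robust z of the log signal after scaling to non-targeting control siRNA wells of the plate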
# Conditions: RAW264.7 macrophages, IL-1a HTRF, actives lie on both sides, screened at 100 nM (by protocol), cells primed 5 h with Pam3CSK4 first
# How it was run: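 Knockdown: 100 nM siRNA, 48h, RAW264.7. Stimulation: Pam3CSK4 5 h, then LipidA via TransIT-TKO 24 h. Output: supernatant IL-1a HTRF, negative-control-normalized, log robust z-score; viability by CellTiter-Glo.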
row,Sequence,z-score
1,CCAGUUAAACACAUUAGCCTT against Mxra8,-0.373 (inactive)
2,GGAGAAAGAGAAAAUCGCUTT against Csnk1g2,-0.736 (inactive)
3,CCUCAACCGGCAGUUCUUGTT against Uba2,-0.574 (inactive)
4,GGCCAUCCAAGCAUGAGUUTT against Rbfa,1.37 (inactive)
5,GGAUUUGGAGUAGAUCAAUTT against Tial1,0.638 (inactive)
6,GGUCAUUCCCAUUAAACAGTT against Emc8,-2.57 (active)
7,GGUUUCCAGUAAGAUCUUATT against Mdn1,2.21 (active)
8,GGAGGACUAGUUGUGACUUTT against Aldh1a1,-0.384 (inactive)
9,GGACAAGAUGAACUUUUCCTT against Pomp,-2.85 (active)
10,GGCCAACUUCGAAGAAAAGTT against Mrpl52,0.192 (inactive)
11,GGUCUUCUGAAGAUGGCGUTT against Pja2,1.39 (inactive)
12,GGUUUUAGGACACCUGGUUTT against Gys1,2.13 (active)
13,GGUUCUUGUUCAUUCUCUUTT against Slc4a4,-0.0837 (inactive)
14,GCUAAAAAUAAACAGUCGGTT against Pus10,-0.642 (inactive)
15,GCAACUGAGGCUUUCUUUGTT against Copg1,-1.53 (inactive)
16,GGACCUGGAGAAAUUGAAGTT against Nlrp6,1.82 (inactive)
17,CCAAGUCUUGUAGUGGAGUTT against Vdac3,-0.269 (inactive)
18,GGAUGAUGCCCGAAAGAACTT against Zfp536,-4.55 (active)
19,GGUUUUUCUGAGUUUCCGUTT against Il4i1,-1.03 (inactive)
20,CCUUAGGACAAGUAUUCUGTT against Cbx6,0.47 (inactive)
21,GGCCUAAAUUGACAAACUUTT against Oga,1.04 (inactive)
22,GCUUCACUCUCUUCUUUGCTT against Olfr1463,-3.05 (active)
23,GGAAAAACAUGCCAAAAAATT against Mettl15,-0.222 (inactive)

row,Sequence,z-score
1,GCUGACCUUUGUAAGUUAUTT against Ttc17,-0.369 (inactive)
2,GGGACUAUUCCUCCAGAGUTT against Cast,-0.439 (inactive)
3,GGUAUCGUAUAUGGAGAUCTT against Kif13a,2.12 (active)
4,CCAUAUCUAUGAUAUGGUUTT against Piezo2,-2.18 (active)
5,CCAUCUAUUACGGAACGGGTT against Olfr324,1.36 (inactive)
6,GGCCAUCAGAGCUACACUUTT against Gpa33,0.806 (inactive)
7,GGCUUUUAACACCUUCAUUTT against Clptm1l,0.495 (inactive)
8,GCUAAGAAUAGGAGUUAGATT against Ift57,0.419 (inactive)
9,GGCCCACAAGAAGAACAAGTT against Zfp423,1.29 (inactive)
10,GGAAAUCCUCAGACAAAUGTT against Pdc,0.93 (inactive)
11,GGAAAAGAUAGAGUUACUUTT against Lrif1,0.484 (inactive)
12,GGACUUGGUGACUUACUUCTT against Smpdl3b,-1.42 (inactive)
13,GGUAAAUCAAAUCACUGCCTT against Slamf1,0.316 (inactive)
14,GGAAGAAUUUGACAACCGCTT against Mrps18c,0.583 (inactive)
15,GGAGCCCAGGAAGAUGACATT against Cyp2c54,-3.15 (active)
16,GCUUCGUGGCUUUUUAUGATT against Dlgap3,-0.788 (inactive)
17,GGAGAACAUAAUGAAAUCUTT against Fam50a,-0.0744 (inactive)
18,GGUAGAAUACCUUCAGAUUTT against Ercc4,2.81 (active)
19,GGUCUGUGACGAGAAGCUATT against Rab4a,-1.43 (inactive)
20,GCAGAGGAGUUUUCAAUUUTT against Il17rb,0.997 (inactive)
21,GGCUUUGGUCAAGGAGAAGTT against Pias4,-1.32 (inactive)
22,GCCUGAAUCCGCCACAUUGTT against Cx3cl1,1.6 (inactive)
23,GGAAGCAGCAAAGAAGUUGTT against Olfr1109,0.918 (inactive)

row,Sequence,z-score
1,GCACCAAAUUCACUAGAGUTT against Cd24a,0.83 (inactive)
2,GGCCGAAGAAUUCAUCUUUTT against Pomgnt2,-0.339 (inactive)
3,GGUCAUUGGCACCAACAAGTT against Tgfbi,-0.722 (inactive)
4,CCUACGACCUGAAGAUAGCTT against Dscc1,-0.124 (inactive)
5,GGAAAGUGCCAUGAAGACCTT against Dbi,-1.42 (inactive)
6,GCGAUGGACUCAAAAAACUTT against Ehd3,0.0497 (inactive)
7,GCAAAAUCUAGGGAUAAGATT against Trdv2-2,0.259 (inactive)
8,GAAAGUUUACGGGAAAUCUTT against Klf13,2.04 (active)
9,CCAAAACAACCACAAGUAGTT against Zfp385c,-2.96 (active)
10,GCUAAACCCAAAAACACAATT against Sim2,1.04 (inactive)
11,GCACUUUAAUCUGGCUACCTT against Dnmt3b,-0.78 (inactive)
12,GGUAUUAUGACCAGAUUAUTT against Plxnb3,0.736 (inactive)
13,CGGAAAAGAUCCCUAUUGUTT against Adam5,0.373 (inactive)
14,GGAAACUUCAGACUAGUCATT against Eif2s3y,-0.0291 (inactive)
15,GGUUAUUAAGUAGCUUUUCTT against Dtx1,1.64 (inactive)
16,CCUAUUACUCAAACACAGATT against Arl5b,-0.257 (inactive)
17,GGAAAUUGGCACCAUUACUTT against St3gal1,2.14 (active)
18,GGGAAUCGGACCAACUUACTT against Adssl1,3.64 (active)
19,GGCUGUCAUGCAUUAUAUGTT against Tfeb,-0.535 (inactive)
20,GGUGAUGGGCAAGGUGUUCTT against Syvn1,0.25 (inactive)
21,UGAAGGCAAAUCACUCUUUTT against Olfr181,-0.042 (inactive)
22,GGAAACAAAGUCAAUGUGGTT against Cnn1,-0.522 (inactive)
23,CGAGGAUGACUUGAUGACCTT against Ajm1,-2.18 (active)
